From PubChem
D1 antag: human D1 dopamine receptor antagonism; activity change, negative = inhibition, % at 10 µM; actives 3.2% (n = 360,000); HEK293 TREx D1 cells, calcium flux, dopamine EC80; hits give low values; P21728; in the data active means activity change below about -30%
Target sequence (P21728 whole entry, looked up): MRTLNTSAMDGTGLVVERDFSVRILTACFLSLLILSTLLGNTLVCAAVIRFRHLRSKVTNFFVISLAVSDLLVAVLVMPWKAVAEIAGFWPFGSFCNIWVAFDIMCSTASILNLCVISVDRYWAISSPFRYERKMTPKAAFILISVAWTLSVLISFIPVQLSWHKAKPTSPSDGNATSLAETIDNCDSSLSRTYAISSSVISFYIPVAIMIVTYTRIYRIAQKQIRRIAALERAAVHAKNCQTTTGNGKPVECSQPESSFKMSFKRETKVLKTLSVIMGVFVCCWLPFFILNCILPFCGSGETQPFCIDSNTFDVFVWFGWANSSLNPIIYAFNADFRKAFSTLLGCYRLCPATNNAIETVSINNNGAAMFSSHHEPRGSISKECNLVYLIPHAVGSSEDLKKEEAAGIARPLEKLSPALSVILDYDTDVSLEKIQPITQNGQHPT
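Kinetic fluorescence of a calcium dye serves as the read-out. D1-expressing Hek293 Trex cells, induced overnight at 30 C, are exposed to compound for 180 s before an EC80 dopamine addition, then read 180 s further.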
D1 PAM: potentiators of human D1 dopamine receptor. P21728. HEK293 TREx D1 cells, calcium flux, dopamine EC20 potentiation. potentiation, % at 10 µM. actives 0.036% (n = 360,000); in the data active means potentiation above about 30%
D1 agonist: human D1 receptor agonism | actives 1% (n = 360,000) | HEK293 T-REx D1 cells, calcium flux, agonist mode | activation, % at 2 µM
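Agonism was scored from calcium flux recorded over 180 s (1 read/s) after pintool compound addition, following a 10-cycle baseline. Cells were inducible force-coupled HEK293 TREx D1, plated overnight at 30 C and loaded with no-wash calcium dye.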
TRHR PAM: allosteric enhancers of human TRH receptor. P34981. TRHR cells, fluo-8 calcium fluorescence, EC20 TRH enhancement. enhancement, % at 2 µM. actives 0.66% (n = 360,000); in the data active means enhancement above about 30%
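TRHR-expressing cells loaded with fluo-8 calcium dye were read kinetically (ex 480/em 530) during compound addition, then stimulated with an EC20 of TRH (10 nM final). Enhancement of the Gq-mediated intracellular calcium response was scored.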
TRHR agonist: agonists of human TRH receptor | actives 0.18% (n = 360,000) | activation, % at 2 µM | AID 493084 | TRHR cells, calcium flux fluo-8, FDSS agonist mode | P34981
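TRHR-expressing cells, plated overnight in medium with 10% serum, were loaded with fluo-8 calcium dye at room temperature. After a 10 s baseline, library compound was pin-added and calcium release was recorded kinetically (ex 480/em 530) as agonist response.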
Numbers stand for hits; . = inactive; / = no result shown; ! = a repeat was not active. Most compounds without a hit are left out; they make up all but 4.7% or so of the library. Unless noted, no stated cut-off is given here; in the data, active means activation above about 30%; inactive means the rest.

SMILES	D1 antag	D1 PAM	D1 agonist	TRHR PAM	TRHR agonist
Cc1ccc(C(=O)C(C)Oc2cccc(NC(=O)c3ccco3)c2)cc1 (stereo not given)	.	.	41.9	.	.
Cc1cc(F)ccc1NC(=O)C1CSC2(C)CCC(=O)N12 (stereo not given)	.	.	.	.	.
COc1ccc(Cl)cc1NC(=O)Cn1c(=O)n(Cc2ccc(F)cc2)c(=O)c2cccnc21	.	.	.	.	.
O=C(NCCN1C(=O)S/C(=C\c2ccc(Cl)c(Cl)c2)C1=O)c1cnccn1	.	.	.	.	.
COCCN(Cc1cccs1)S(=O)(=O)c1ccc(-c2ccc(=O)[nH]n2)s1	.	.	.	.	.
Cc1cc(S(=O)(=O)NC2CCCCC2)ccc1-n1cnnn1	-30	.	.	.	.
CCOC(=O)c1cc(C(=O)NN)c(C)nc1C	-87.1	.	.	.	.
O=C(Nc1ccc(Cl)cc1)C1C2CCCCC21 (stereo not given)	.	.	.	.	.
O=C(c1cccc([N+](=O)[O-])c1)N1CCN(Cc2ccc3c(c2)OCO3)CC1	-30.5	.	.	.	.
CCOc1cc(C(=O)Nc2ccccc2N2CCN(S(C)(=O)=O)CC2)cc(OCC)c1OCC	-63.8	.	.	.	.
c1ccc(Cc2nnc3sc(Nc4ccccc4)nn23)cc1	-45	.	.	.	.
COc1ccc(N2CCN(C(=O)CCC(=O)N3CCOc4ccc(C)cc43)CC2)cc1	-34.0	.	.	.	.
CCOC(=O)C1=C(CN2CCN(c3cc(C)ccc3C)CC2)NC(=O)NC1c1ccc(Cl)cc1 (stereo not given)	.	.	.	.	.
COc1cccc(CNC(=O)c2cc(-c3ccc(Cl)cc3)n[nH]2)c1	.	.	.	.	.
N#C/C(=C\c1ccc(OCCN2CCOCC2)cc1)C(=O)Nc1ccccc1	-30	.	.	.	.
CCc1ccccc1NC(=O)CSc1nnc(-c2cc(OC)c(OC)c(OC)c2)o1	.	.	.	.	.
COc1ccc(S(=O)(=O)N2CCC(Oc3ccc(-n4cnnn4)cc3)CC2)cc1OC	.	.	.	.	.
Cc1cc(N/N=C/c2ccc(O)c(C)c2O)nc(-c2ccccc2O)n1	-32	.	.	.	.
CC(C)(C)C1CCC(OCC(O)CN2CCN(Cc3ccccc3)CC2)CC1 (stereo not given)	.	.	.	31.5	.
CC(=O)Nc1ccc(/C=C2\CCc3ccccc3C2=O)cc1	.	.	.	.	.
CCn1cc(C(=O)OCC(=O)c2cc(C)n(-c3ccc(OC(F)F)cc3)c2C)c(=O)c2ccc(C)nc21	-32.3	.	.	.	.
Cc1cccc(N2CCN(S(=O)(=O)c3ccc4oc(=O)c5ncn(C)c5c4c3)CC2C)c1 (stereo not given)	.	.	.	.	.
CN1C(=O)C2(Nc3ccccc3-c3nc4ccccc4n32)c2ccccc21 (stereo not given)	.	.	.	.	.
COc1ccc(NC(=O)Cn2nnc(C(=O)NCc3cccs3)c2N)cc1Cl	.	.	.	.	.
COc1ccc(NC(=O)Nc2cc(C)ccc2OC)cc1	-32.1	.	.	.	.
SMILES	D1 antag	D1 PAM	D1 agonist	TRHR PAM	TRHR agonist
Cc1c(S(=O)(=O)Nc2ccc(Br)cc2)c(=O)n(C)c(=O)n1C	.	.	.	35	.
COc1ccc(CCNC(=S)NC(=O)c2ccccc2)cc1C	-33	.	.	.	.
Cc1ccccc1OCCCCn1c(CO)nc2ccccc21	.	.	.	.	.
COC(=O)c1sc2cc(C(F)(F)F)cnc2c1-c1ccccn1	.	.	.	31	.
CC(C#N)Sc1ncnc2sc(-c3ccccc3)cc12 (stereo not given)	.	.	.	.	.
O=C(c1ccccc1)c1ccc(OCCCN2CCCC2)cc1	.	.	.	.	.
CCOC(=O)c1c(C)oc2nc(C)nc(NCc3ccccc3OCC)c12	.	.	.	43	.
O=C(NCCc1ccccc1)C1CCCN1S(=O)(=O)c1cccc2nsnc12 (stereo not given)	.	.	.	.	.
O=C(/C(N=Nc1cccc([N+](=O)[O-])c1)=C(/O)c1ccc(Br)cc1)C(F)(F)F	-30	.	.	.	.
Cc1ccc(C(=O)Nc2nnc(-c3ccncc3)o2)cc1	.	.	.	.	.
CC(C)c1cnc2c(c1SCC(=O)Nc1ccccc1C(F)(F)F)c(=O)n(C)c(=O)n2C	.	.	.	.	.
COc1ccc(NC(=O)COc2ccccc2)cc1NC(=O)c1ccco1	-36.7	.	.	.	.
CC(=O)c1ccc(OCc2cc(C(=O)N(C)C3CCOC3)no2)cc1 (stereo not given)	.	.	.	.	.
Cc1ccccc1N1C(=O)C(Cl)=C(N2CCOCC2)C1=O	-45.3	.	.	.	.
C=CCC(C(=O)NC(C)c1ccccc1)C(=O)NC(C)c1ccccc1 (stereo not given)	.	.	32.4	.	.
CC(=O)Nc1sc(C)c(C)c1C(=O)OCC(=O)Nc1cc(S(C)(=O)=O)ccc1Cl	.	.	.	.	.
O=S(=O)(Nc1ccc(Br)cc1)c1cccc(NC(=S)NCCN2CCOCC2)c1	.	.	52	.	.
COc1ccccc1NS(=O)(=O)c1cc(NC(=O)C(C)(C)C)ccc1N1CCOCC1	.	.	.	.	.
Cc1cc(C)c2c(c1)/C(=N/NS(=O)(=O)c1ccccc1)CCC2	-96.9	.	.	.	.
Cc1ccc(-n2cc(C(C)(C)C)[nH]c2=S)cc1	-46	.	.	.	.
Oc1c(C=NCc2ccccc2)sc2ccccc12	.	.	.	.	.
O=C(COc1ccc(Br)cc1CNC1CCCC1)Nc1ccccc1	.	.	34	.	.
COc1ccc(/C=C/CN2CCC(CO)(Cc3ccccc3Cl)CC2)cc1	.	.	109.5	.	.
CN(Cc1nc2ccccc2c(=O)[nH]1)C(=O)c1ccccc1OCc1ccc(Cl)cc1	-32	.	.	.	.
COc1ccc(CCNC(=O)CSc2ncc3c(n2)-c2cc(Cl)ccc2N(Cc2ccccc2)S3(=O)=O)cc1OC	.	.	.	.	.
SMILES	D1 antag	D1 PAM	D1 agonist	TRHR PAM	TRHR agonist
CNCc1c(OCc2ccc(F)cc2)ccc2ccccc12	-33	.	.	.	.
Cc1cc(Nc2cccc([N+](=O)[O-])c2)n2c(nc3ccccc32)c1C#N	-34.8	.	.	.	.
Cc1ccc(OCCCc2c(C)n[nH]c2C)cc1	.	.	.	.	.
Cc1ccccc1NC(=S)c1ccc2ccccc2n1	.	.	.	.	.
Oc1ccc2ccccc2c1C=Nc1ccc(N2CCOCC2)cc1	.	.	52	.	.
N#CCc1nc2ccc(S(=O)(=O)N3CCOCC3)cc2s1	.	.	39.0	.	34.9
COc1ccc(C)cc1NC(=O)CCN1CCN(c2ccccc2F)CC1	-45	.	.	.	.
CCN(CC)c1ccc(NC(=O)c2cc(CN3CCCC3)on2)c(C)c1	.	.	.	.	.
Cc1cc(C)c(-c2csc(NC(=O)C3=COCCO3)n2)c(C)c1	-30.5	.	.	.	.
COc1ccc(OC)c(NC(=O)C(=O)N/N=C/c2ccccc2[N+](=O)[O-])c1	-34	.	.	.	.
CSCCC(NS(=O)(=O)c1cccs1)C(=O)Nc1ccc(C)c(Cl)c1 (stereo not given)	-38.8	.	.	.	.
